Results taken from PubChem BioAssay (NCATS).
Records with an inconclusive call do not appear. Activity calls are given as the source filed them. The call rests on the fitted dose curve; in most records, active means well fitted cell-killing curve with a large enough effect; inconclusive means small, poorly fitted or top-dose-only effect, or effect the other way; inactive means no such curve, though single readings can be large or run the other way.

Legend:
[1] = Quantitative High-Throughput drug screen in 47 multiple myeloma cell lines against the NCATS MIPE library collection: KMS34_JCRB cell viability assay (AID 1918985); further: nearly all actives have a fitted effect of over 40% in size; further: potency means the concentration at half of the fitted maximal effect
Outline: (§1)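 Cells were exposed to library compounds for 48 hours, after which ATP was measured by CellTiter-Glo. Signal was taken as median relative luminescence units.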

[2] = Quantitative High-Throughput drug screen in 47 multiple myeloma cell lines against the NCATS MIPE library collection: OPM1_PLB cell viability assay (AID 1918989); further: nearly all actives have a fitted effect of over 40% in size; further: potency means the concentration at half of the fitted maximal effect
Outline: as §1

[3] = Quantitative High-Throughput drug screen in 47 multiple myeloma cell lines against the NCATS MIPE library collection: SKMM1_PLB cell viability assay (AID 1919863); conditions: SKMM1 myeloma viability, CellTiter-Glo ATP, 48 h; viability: stronger effect = lower value; further: nearly all actives have a fitted effect of over 35% in size; further: potency means the concentration at half of the fitted maximal effect
Outline: as §1

[4] = Quantitative High-Throughput drug screen in 47 multiple myeloma cell lines against the NCATS MIPE library collection: XG6_PLB cell viability assay (AID 1919865); further: nearly all actives have a fitted effect of over 40% in size; further: potency means the concentration at half of the fitted maximal effect
Outline: as §1

[5] = Quantitative High-Throughput drug screen in 47 multiple myeloma cell lines against the NCATS MIPE library collection: XG1_PLB cell viability assay (AID 1919866); further: nearly all actives have a fitted effect of over 35% in size; further: potency means the concentration at half of the fitted maximal effect
Outline: as §1

[6] = Quantitative High-Throughput drug screen in 47 multiple myeloma cell lines against the NCATS MIPE library collection: PCM6_Riken cell viability assay (AID 1919870); further: nearly all actives have a fitted effect of over 30% in size; further: potency means the concentration at half of the fitted maximal effect
Outline: as §1

[7] = Quantitative High-Throughput drug screen in 47 multiple myeloma cell lines against the NCATS MIPE library collection: RPMI8226_ATCC cell viability assay (AID 1919871); further: nearly all actives have a fitted effect of over 30% in size; further: potency means the concentration at half of the fitted maximal effect
Outline: as §1

[8] = Quantitative High-Throughput drug screen in 47 multiple myeloma cell lines against the NCATS MIPE library collection: OPM2_DSMZ cell viability assay (AID 1919872); further: nearly all actives have a fitted effect of over 30% in size; further: potency means the concentration at half of the fitted maximal effect
Outline: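 Myeloma cell lines, 500 cells per well, exposed to MIPE 4.0 library compounds for 48 h at 37C, 5% CO2. Viability from ATP by CellTiter-Glo luminescence; normalised to DMSO (100%) and media-only (0%) wells.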

[9] = Quantitative High-Throughput drug screen in 47 multiple myeloma cell lines against the NCATS MIPE library collection: KMS11_JCRBsus cell viability assay (AID 1919873); further: nearly all actives have a fitted effect of over 50% in size; further: potency means the concentration at half of the fitted maximal effect
Outline: as §1

[10] = Quantitative High-Throughput drug screen in 47 multiple myeloma cell lines against the NCATS MIPE library collection: KMS28BM_JCRB cell viability assay (AID 1919874); further: nearly all actives have a fitted effect of over 35% in size; further: potency means the concentration at half of the fitted maximal effect
Outline: as §1

[11] = Quantitative High-Throughput drug screen in 47 multiple myeloma cell lines against the NCATS MIPE library collection: OCIMY5_PLB cell viability assay (AID 1918988); further: nearly all actives have a fitted effect of over 65% in size; further: potency means the concentration at half of the fitted maximal effect
Outline: as §1

[12] = Quantitative High-Throughput drug screen in 47 multiple myeloma cell lines against the NCATS MIPE library collection: U266_ATCC cell viability assay (AID 1919864); further: nearly all actives have a fitted effect of over 35% in size; further: potency means the concentration at half of the fitted maximal effect
Outline: as §1

[13] = Quantitative High-Throughput drug screen in 47 multiple myeloma cell lines against the NCATS MIPE library collection: UTMC2_PLB cell viability assay (AID 1919868); conditions: CellTiter-Glo ATP luminescence, 48 h; viability (% of DMSO control): at 45.8 µM (top of the series); further: nearly all actives have a fitted effect of over 55% in size; further: potency means the concentration at half of the fitted maximal effect
Outline: as §1

[14] = Quantitative High-Throughput drug screen in 47 multiple myeloma cell lines against the NCATS MIPE library collection: PE2_PLB cell viability assay (AID 1919869); further: nearly all actives have a fitted effect of over 35% in size; further: potency means the concentration at half of the fitted maximal effect
Outline: as §1

[15] = Quantitative High-Throughput drug screen in 47 multiple myeloma cell lines against the NCATS MIPE library collection: VP6_DJ cell viability assay (AID 1919867); further: nearly all actives have a fitted effect of over 40% in size; further: potency means the concentration at half of the fitted maximal effect
Outline: as §1

[16] = Quantitative High-Throughput drug screen in 47 multiple myeloma cell lines against the NCATS MIPE library collection: OCIMY7_PLB cell viability assay (AID 1918987); conditions: OCI-MY7 myeloma viability, CellTiter-Glo ATP, 48 h; viability (% of DMSO): at 45.8 µM (top of the series); further: nearly all actives have a fitted effect of over 65% in size
Outline: as §1

O=C(NCCCCN1CCOCC1)c1cc2ccccc2o1
inactive: Potency [1] | Potency [2] | viability [3] 115% | Potency [4] | Potency [5] | Potency [6] | Potency [7] | Potency [8] | Potency [9] | Potency [10]

Cn1c(=O)c(Oc2ccc(F)cc2F)cc2cnc(NC3CCOCC3)nc21
inactive: Potency [12] | Potency [8] | Potency [10]
active: Potency [1] 1.32 µM | Potency [11] 18.7 µM

CCCCC[C@H](O)C=C[C@H]1[C@H](O)CC(=O)[C@H]1CC=CCCCC(=O)O
active: Potency [1] 0.0148 µM | Potency [2] 18.7 µM | Potency [12] 18.7 µM | Potency [4] 20.9 µM | Potency [14] 23.5 µM
inactive: Potency [13] | Potency [8] | Potency [10]

CC[C@H]1OC(=O)[C@H](C)[C@@H](O[C@H]2C[C@@](C)(OC)[C@@H](O)[C@H](C)O2)[C@H](C)[C@@H](O[C@@H]2O[C@H](C)C[C@H](N(C)C)[C@H]2O)[C@](C)(O)C[C@H](C)C(=NOCOCCOC)[C@H](C)[C@@H](O)[C@]1(C)O
inactive: Potency [1] | Potency [2] | Potency [4] | Potency [5] | Potency [13] | Potency [14] | Potency [8]
active: Potency [7] 4.69 µM

CN1[C@H]2CC[C@H]1CC(OC(=O)c1c[nH]c3ccccc13)C2 (stereo partly drawn)
active: Potency [12] 10.5 µM | Potency [4] 16.6 µM | Potency [15] 8.33 µM | Potency [6] 6.62 µM
inactive: Potency [1] | Potency [13] | Potency [14] | Potency [7] | Potency [8]

COC(=O)N1CCN(Cc2cccc(NC(=O)Nc3ccc(C)nc3)c2F)CC1
inactive: Potency [1] | Potency [12] | Potency [4] | Potency [5] | Potency [7] | Potency [8]

CCC(=C(CC)c1ccc(O)cc1)c1ccc(O)cc1
active: Potency [1] 23.5 µM | Potency [11] 20.9 µM | Potency [3] 14.8 µM | Potency [4] 20.9 µM | Potency [5] 14.8 µM | Potency [14] 18.7 µM | Potency [6] 18.7 µM | Potency [7] 29.6 µM | Potency [8] 26.4 µM | Potency [9] 14.8 µM | Potency [10] 16.6 µM

O=C(Nc1ccccc1)Nc1ccc(-c2ccc(C(=O)[C@H]3CCC[C@H]3C(=O)O)cc2)cc1
active: Potency [11] 20.9 µM | Potency [4] 4.69 µM | Potency [5] 2.96 µM
inactive: Potency [1] | Potency [2] | viability [3] 114% | Potency [15] | Potency [14] | Potency [7] | Potency [9] | Potency [10]

CC1CNc2c(cccc2S(=O)(=O)N[C@@H](CCCN=C(N)N)C(=O)N2CC[C@@H](C)C[C@@H]2C(=O)O)C1 (stereo partly drawn)
inactive: Potency [1] | Potency [16] | Potency [12] | Potency [5] | Potency [15] | Potency [13] | Potency [14] | Potency [7] | Potency [8] | Potency [9] | Potency [10]
active: Potency [4] 5.9 µM

CCOc1ccccc1N=Nc1c(C)[nH]n(-c2nc(-c3ccccc3)cs2)c1=O
inactive: Potency [1] | Potency [2] | Potency [14] | Potency [8]
active: Potency [11] 1.18 µM | Potency [3] 2.96 µM | Potency [12] 8.33 µM | Potency [5] 1.05 µM | Potency [7] 2.35 µM

COc1ccc2c(c1)CC[C@H]1[C@@H]2CC[C@]2(C)[C@@H](NCCCCCCN3C(=O)C=CC3=O)CC[C@H]12
inactive: Potency [1] | viability [3] 134% | Potency [4] | Potency [5] | Potency [15] | Potency [14] | Potency [6] | Potency [9]
active: Potency [12] 20.9 µM

COc1ccnc(CS(=O)c2nc3ccc(OC(F)F)cc3[nH]2)c1OC (stereo not drawn)
active: Potency [4] 20.9 µM
inactive: Potency [1] | Potency [11] | viability [3] 150% | Potency [12] | Potency [14] | Potency [7] | Potency [8] | Potency [10]

COc1cc2ncn(-c3cc(OCc4ccccc4S(C)(=O)=O)c(C#N)s3)c2cc1OC
active: Potency [14] 1.05 µM
inactive: Potency [1] | Potency [2] | Potency [7] | Potency [8]

CSc1cccc(Nc2ncc3cc(-c4c(Cl)cccc4Cl)c(=O)n(C)c3n2)c1
active: Potency [1] 1.48 µM | Potency [11] 0.296 µM | Potency [3] 1.87 µM | Potency [4] 0.118 µM | Potency [15] 0.118 µM | Potency [13] 0.0166 µM | Potency [6] 0.187 µM | Potency [7] 2.35 µM | Potency [8] 1.32 µM | Potency [9] 0.187 µM

CN1CCN2c3ncccc3Cc3ccccc3C2C1 (stereo not drawn)
inactive: Potency [1] | Potency [2] | Potency [4] | Potency [13] | Potency [14] | Potency [6] | Potency [7] | Potency [8] | Potency [9] | Potency [10]

CO[C@H]1/C=C\O[C@@]2(C)Oc3c(C)c(O)c4c(O)c(c(C=NN5CCN(C6CCCC6)CC5)c(O)c4c3C2=O)NC(=O)C(C)=CC=C[C@H](C)[C@H](O)[C@@H](C)[C@@H](O)[C@@H](C)[C@H](OC(C)=O)[C@H]1C
active: Potency [1] 2.96 µM | Potency [11] 0.418 µM | Potency [2] 0.264 µM | Potency [3] 7.43 µM | Potency [12] 16.6 µM | Potency [4] 0.105 µM | Potency [13] 0.059 µM | Potency [14] 0.118 µM | Potency [6] 0.118 µM | Potency [7] 1.18 µM | Potency [8] 14.8 µM
